Experimental findings from PubChem BioAssay (EPA / NIEHS) are described below.

Calls of active or inactive are those of the source. The calls were made as follows: active = hit-call score of the fitted dose curve at least 0.9, where 1 is the maximum; inactive = score below 0.9.

Test [1] is described as follows: ATG_ISRE_CIS: Attagene CIS-FACTORIAL HepG2 Assay for human Interferon Regulatory Factor 1 (IRF1) binding to an Interferon-Stimulated Response Element (ISRE) (AID 2282948). To be noted: HepG2 ISRE cis-reporter (Attagene), mRNA transcription readout; actives raise or lower the signal. The essentials: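 Transfected HepG2 (multiple reporter transcription units, cis elements) dosed 24 h. RNA → oligo(dT) RT → PCR → 6-FAM primer extension → HpaI → CE. DMSO = negative control/baseline.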

A short description of test [2]: ATG_M_32_CIS: Attagene CIS-FACTORIAL HepG2 Assay for M32 Transcription Factor (Internal Marker) (AID 2282949).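 Also: background control marker of the multiplexed CIS panel rather than a real target.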 To be noted: HepG2 Attagene cis-factorial M32 reporter, mRNA; actives raise or lower the signal. The method in brief: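 HepG2 cells transiently transfected with multiplexed cis-regulated reporter units, dosed 24 h. Reporter mRNA quantified by RT-PCR, 6-FAM labelling, HpaI digestion and capillary electrophoresis; bidirectional fit vs DMSO.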

A short description of test [3]: ATG_M_06_CIS: Attagene CIS-FACTORIAL HepG2 Assay for M06 Transcription Factor (Internal Marker) (AID 2282950). To be noted: HepG2 Attagene CIS-FACTORIAL M06 internal marker reporter; actives raise or lower the signal. The essentials: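 Internal background marker within multiplexed cis-reporter HepG2 system. Cells transiently transfected, dosed 24 h; reporter mRNA measured by RT-PCR, HpaI digestion and capillary electrophoresis. Bidirectional fit relative to DMSO.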

Test [4] has as its target Hypoxia-inducible factor 1-alpha (Homo sapiens) (UniProt Q16665). Nature of the test: ATG_HIF1a_CIS: Attagene CIS-FACTORIAL HepG2 Assay for human Hypoxia Inducible Factor 1 (HIF1A) (AID 2282951). To be noted: HepG2 Attagene cis-factorial HIF1a reporter transcription; actives raise or lower the signal. The method in brief:
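After 24 h chemical exposure of reporter-transfected HepG2 cells, reporter cDNA was PCR-amplified, labelled by 6-FAM primer extension (2 min 95 C, 20 s 68 C, 10 min 72 C), HpaI-cut (2 h, 37 C) and analysed by CE.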

The target of test [5] is Hepatocyte nuclear factor 6 (Homo sapiens) (UniProt Q9UBC0). Kind of test: ATG_HNF6_CIS: Attagene CIS-FACTORIAL HepG2 Assay for human Hepatocyte Nuclear Factor 6 (HNF6) (AID 2282952). To be noted: HepG2 Attagene cis-factorial HNF6 reporter transcription; actives raise or lower the signal. The method in brief:
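Reporter mRNA induction or loss in HepG2 after 24 h exposure; transient cis-MRTU transfection; fragments quantified by capillary electrophoresis; bidirectional analysis, DMSO as negative control.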

The target of test [6] is Heat shock factor protein 1 (Homo sapiens) (UniProt Q00613). Nature of the test: ATG_HSE_CIS: Attagene CIS-FACTORIAL HepG2 Assay for human Heat Shock Transcription Factor 1 (HSE) (AID 2282953). The settings on record: HepG2 HSE cis-reporter, Attagene RNA transcription; actives raise or lower the signal. The essentials: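 HepG2 cells transfected with cis-promoter reporter units sensing endogenous transcription factor activity; reporter mRNA quantified 24 h post-dose by RT-PCR and capillary electrophoresis of 6-FAM-labelled products. Bidirectional fitting against DMSO.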
Sequence of Heat shock factor protein 1 (Homo sapiens) (Q00613 whole entry, looked up): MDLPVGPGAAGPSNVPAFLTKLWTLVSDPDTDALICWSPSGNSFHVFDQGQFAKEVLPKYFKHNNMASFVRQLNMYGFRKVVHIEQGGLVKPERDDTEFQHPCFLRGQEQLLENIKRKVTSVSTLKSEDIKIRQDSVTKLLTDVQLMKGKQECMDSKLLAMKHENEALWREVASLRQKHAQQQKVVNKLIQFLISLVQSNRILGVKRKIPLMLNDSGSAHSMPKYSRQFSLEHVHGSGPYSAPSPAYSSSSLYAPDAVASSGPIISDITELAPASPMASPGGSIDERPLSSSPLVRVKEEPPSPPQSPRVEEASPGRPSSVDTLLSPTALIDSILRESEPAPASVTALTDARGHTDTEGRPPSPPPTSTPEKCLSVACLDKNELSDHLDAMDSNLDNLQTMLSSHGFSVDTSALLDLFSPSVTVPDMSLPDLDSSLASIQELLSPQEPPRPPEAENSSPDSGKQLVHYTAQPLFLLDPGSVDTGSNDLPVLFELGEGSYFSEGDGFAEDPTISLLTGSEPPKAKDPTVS

A short description of test [7]: ATG_MRE_CIS: Attagene CIS-FACTORIAL HepG2 Assay for human Metal Responsive Element (MRE) (AID 2282954). To be noted: HepG2 MRE cis-reporter transcription, Attagene multiplex; actives raise or lower the signal. The method in brief: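 Transient MRTU transfection of HepG2 (FuGene 6); 24 h dosing; total RNA → oligo(dT) RT, PCR, 6-FAM primer extension, HpaI cut, CE. Bidirectional fit vs DMSO.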

The target of test [8] is Paired box protein Pax-6 (Homo sapiens) (UniProt P26367). Nature of the test: ATG_Pax6_CIS: Attagene CIS-FACTORIAL HepG2 Assay for human Paired Box 6 (PAX6) (AID 2282956). To be noted: HepG2 CIS-FACTORIAL PAX6 reporter transcription, RNA readout; actives raise or lower the signal. The method in brief:
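Transient MRTU transfection of HepG2 → compound exposure 24 h → TriZol RNA, oligo(dT) RT → PCR, 6-FAM primer extension, HpaI cut → capillary electrophoresis; activity fitted both directions against DMSO.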

A short description of test [9]: ATG_PXRE_CIS: Attagene CIS-FACTORIAL HepG2 Assay for human Pregnane X Receptor Element (PXRE) (AID 2282957). To be noted: HepG2 Attagene CIS-FACTORIAL PXRE reporter, mRNA; actives raise or lower the signal. The essentials: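 Transiently transfected HepG2 cells were dosed and incubated for 24 h. RNA was then isolated, DNase-treated, reverse-transcribed and reporter sequences amplified. Labeled, HpaI-digested fragments were quantified by capillary electrophoresis against DMSO.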

Test [10] in a line: ATG_PPRE_CIS: Attagene CIS-FACTORIAL HepG2 Assay for human Peroxisome Proliferator-activated Response Element (PPRE) (AID 2282958). The settings on record: HepG2 PPRE cis-element reporter, Attagene transcription factor profiling; actives raise or lower the signal. The method in brief: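 PPRE activity in HepG2: transient cis-reporter transfection, 24 h compound incubation, reporter mRNA by RT-PCR and CE fluorescence; gain/loss fitted against DMSO.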

Test [11] is described as follows: ATG_RORE_CIS: Attagene CIS-FACTORIAL HepG2 Assay for human RAR-related Orphan Receptor Element (RORE) (AID 2282959). The settings on record: HepG2 Attagene cis-factorial RORE reporter, mRNA; actives raise or lower the signal. The method in brief:
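A 24-hour exposure of transfected HepG2 hepatoma cells precedes RNA isolation and reporter RT-PCR. Labeled products are digested with HpaI and resolved by capillary electrophoresis, with gain or loss of signal scored relative to DMSO.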

Test [12] in a line: ATG_Sox_CIS: Attagene CIS-FACTORIAL HepG2 Assay for human SRY-box transcription factor (SOX) (AID 2282960). The settings on record: HepG2 Attagene cis-factorial SOX reporter, mRNA; actives raise or lower the signal. The method in brief:
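HepG2, cis reporter units, 24 h exposure. Reporter mRNA: RT-PCR → FAM labelling → HpaI → CE fluorescence. Bidirectional fit vs DMSO.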

The target in test [13] is Transcription factor Sp1 (Homo sapiens) (UniProt P08047). Nature of the test: ATG_Sp1_CIS: Attagene CIS-FACTORIAL HepG2 Assay for human Specificity Protein 1 (Sp1) (AID 2282961). The settings on record: HepG2 Sp1 cis-reporter transcription, actives raise or lower the signal. The essentials: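 Liver-derived HepG2 cells, cis-element reporter library, 24 h treatment; RNA isolated, cDNA amplified with reporter-specific primers, FAM-labeled fragments sized on capillary analyzer. DMSO baseline, bidirectional curve fit.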
Sequence of Transcription factor Sp1 (Homo sapiens) (P08047 whole entry, looked up, the tested form may be a part): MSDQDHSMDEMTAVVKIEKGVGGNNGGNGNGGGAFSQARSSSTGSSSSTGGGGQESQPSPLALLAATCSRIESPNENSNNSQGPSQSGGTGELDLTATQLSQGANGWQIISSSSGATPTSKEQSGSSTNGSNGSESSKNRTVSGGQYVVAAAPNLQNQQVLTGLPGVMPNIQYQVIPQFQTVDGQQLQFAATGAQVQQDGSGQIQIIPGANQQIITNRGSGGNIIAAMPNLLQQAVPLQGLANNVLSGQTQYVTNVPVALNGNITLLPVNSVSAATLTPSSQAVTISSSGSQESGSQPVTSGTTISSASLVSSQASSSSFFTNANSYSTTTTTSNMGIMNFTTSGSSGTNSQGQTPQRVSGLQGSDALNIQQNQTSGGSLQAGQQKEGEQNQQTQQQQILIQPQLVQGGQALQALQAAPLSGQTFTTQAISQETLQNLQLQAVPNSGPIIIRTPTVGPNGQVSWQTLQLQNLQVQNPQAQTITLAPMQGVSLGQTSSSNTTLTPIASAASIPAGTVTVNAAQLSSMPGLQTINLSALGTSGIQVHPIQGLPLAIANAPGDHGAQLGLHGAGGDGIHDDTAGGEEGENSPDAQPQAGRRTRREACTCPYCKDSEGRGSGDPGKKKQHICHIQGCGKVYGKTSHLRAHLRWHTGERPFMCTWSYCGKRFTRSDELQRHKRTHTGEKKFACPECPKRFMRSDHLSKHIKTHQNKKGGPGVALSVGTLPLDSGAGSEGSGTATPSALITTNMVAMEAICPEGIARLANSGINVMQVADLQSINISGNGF

The nature of test [14]: ATG_SREBP_CIS: Attagene CIS-FACTORIAL HepG2 Assay for human Sterol Regulatory Element Binding (SREBP) (AID 2282962). The settings on record: HepG2 Attagene cis-factorial SREBP reporter, mRNA; actives raise or lower the signal. The essentials:
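Transfected HepG2 (cis-regulated reporter library, endogenous TFs) → compound 24 h → total RNA → oligo(dT) RT → reporter-specific PCR → FAM primer extension, HpaI cut → CE fluorescence. Fit bidirectional vs DMSO.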

Test [15] is described as follows: ATG_TA_CIS: Attagene CIS-FACTORIAL HepG2 Assay for human TA Basal Promoter (AID 2282964). To be noted: HepG2 Attagene CIS-factorial TA basal promoter reporter; actives raise or lower the signal. The essentials:
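HepG2 cells transiently transfected with multiple reporter units under cis promoter elements, reporting endogenous transcription factor activity; this endpoint tracks the TA basal promoter as background control. Reporter mRNA after 24 h dosing measured by RT-PCR/capillary electrophoresis; bidirectional fits versus DMSO.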

Test [16] is described as follows: ATG_TCF_b_cat_CIS: Attagene CIS-FACTORIAL HepG2 Assay for human T-Cell-Factor with beta-catenin (TCF/b-cat) (AID 2282965). To be noted: HepG2 TCF/beta-catenin cis-reporter transcription, actives raise or lower the signal. The method in brief: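 Endogenous transcription factor activity is captured through cis-promoter reporter constructs transiently introduced into human HepG2 liver cells. Induced reporter mRNA is measured after 24 h and fitted bidirectionally relative to DMSO.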

Test [17] is described as follows: ATG_GRE_CIS: Attagene CIS-FACTORIAL HepG2 Assay for human Glucocorticoid Response Elements (GRE) (AID 2282947). To be noted: HepG2 GRE cis-reporter, Attagene multiplex mRNA; actives raise or lower the signal. The essentials: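 Transient MRTU transfection of human HepG2 liver cells; cis-regulated reporters report endogenous factors. 24 h dosing → RNA isolation → RT-PCR → 6-FAM primer extension → HpaI cut → CE fragment analysis. Bidirectional fit, DMSO negative control.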

The nature of test [18]: ATG_PBREM_CIS: Attagene CIS-FACTORIAL HepG2 Assay for human Phenobarbital-responsive Enhancer Module (PBREM) (AID 2282955). To be noted: HepG2 PBREM cis-reporter, Attagene multiplexed transcription; actives raise or lower the signal. The essentials:
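Measures endogenous factor action on a phenobarbital-responsive enhancer module. HepG2 transiently carrying cis reporters, 24 h treatment, mRNA read-out by RT-PCR plus capillary electrophoresis.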

For test [19], the target named is Signal transducer and activator of transcription 3 (Homo sapiens) (UniProt P40763). Kind of test: ATG_STAT3_CIS: Attagene CIS-FACTORIAL HepG2 Assay for human Signal Transducer and Activator of Transcription 3 (STAT3) (AID 2282963). The settings on record: HepG2, Attagene cis-factorial STAT3 reporter transcription; actives raise or lower the signal. The essentials:
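Endogenous STAT3-responsive cis-element activity was read in transiently transfected HepG2 cells after 24 h treatment. Reporter transcripts were quantified via RT-PCR and capillary electrophoresis, with DMSO as negative control and bidirectional curve fitting.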

Sequence of Hepatocyte nuclear factor 6 (Homo sapiens) (Q9UBC0 whole entry, looked up, the tested form may be a part): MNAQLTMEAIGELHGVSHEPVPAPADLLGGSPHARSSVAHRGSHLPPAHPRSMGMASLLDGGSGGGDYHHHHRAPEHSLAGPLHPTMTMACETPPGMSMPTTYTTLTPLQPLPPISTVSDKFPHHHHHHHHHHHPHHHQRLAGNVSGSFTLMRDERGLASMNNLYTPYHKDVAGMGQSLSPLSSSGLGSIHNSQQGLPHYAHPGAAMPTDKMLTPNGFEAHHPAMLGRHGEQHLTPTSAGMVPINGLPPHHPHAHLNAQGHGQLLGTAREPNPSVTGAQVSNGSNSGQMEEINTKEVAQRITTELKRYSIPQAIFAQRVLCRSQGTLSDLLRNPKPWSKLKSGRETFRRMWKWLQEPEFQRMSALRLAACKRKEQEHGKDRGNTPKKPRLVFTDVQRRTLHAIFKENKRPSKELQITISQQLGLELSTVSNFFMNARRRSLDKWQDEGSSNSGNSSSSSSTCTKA
Sequence of Hypoxia-inducible factor 1-alpha (Homo sapiens) (Q16665 whole entry, looked up): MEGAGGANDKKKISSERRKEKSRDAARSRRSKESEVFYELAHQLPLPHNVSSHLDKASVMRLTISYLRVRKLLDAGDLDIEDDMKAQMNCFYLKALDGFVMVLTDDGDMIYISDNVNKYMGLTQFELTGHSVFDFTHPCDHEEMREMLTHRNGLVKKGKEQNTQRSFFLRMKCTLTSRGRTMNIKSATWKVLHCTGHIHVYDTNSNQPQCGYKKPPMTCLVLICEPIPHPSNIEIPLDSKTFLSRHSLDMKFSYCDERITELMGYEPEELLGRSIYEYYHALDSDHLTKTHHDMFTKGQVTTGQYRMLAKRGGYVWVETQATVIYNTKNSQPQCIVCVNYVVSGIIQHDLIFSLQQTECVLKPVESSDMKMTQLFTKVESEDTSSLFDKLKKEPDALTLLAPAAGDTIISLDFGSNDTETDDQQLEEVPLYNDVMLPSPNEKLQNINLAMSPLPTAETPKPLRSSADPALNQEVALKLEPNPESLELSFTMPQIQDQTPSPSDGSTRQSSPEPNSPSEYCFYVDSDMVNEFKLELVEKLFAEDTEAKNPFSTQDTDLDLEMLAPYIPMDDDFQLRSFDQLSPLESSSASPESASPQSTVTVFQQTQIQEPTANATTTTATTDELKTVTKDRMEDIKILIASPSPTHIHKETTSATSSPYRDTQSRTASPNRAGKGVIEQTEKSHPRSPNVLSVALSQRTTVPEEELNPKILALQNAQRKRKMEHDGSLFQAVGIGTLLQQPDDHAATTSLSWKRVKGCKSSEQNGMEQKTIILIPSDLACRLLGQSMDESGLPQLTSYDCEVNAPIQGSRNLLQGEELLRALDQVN
Sequence of Signal transducer and activator of transcription 3 (Homo sapiens) (P40763 whole entry, looked up): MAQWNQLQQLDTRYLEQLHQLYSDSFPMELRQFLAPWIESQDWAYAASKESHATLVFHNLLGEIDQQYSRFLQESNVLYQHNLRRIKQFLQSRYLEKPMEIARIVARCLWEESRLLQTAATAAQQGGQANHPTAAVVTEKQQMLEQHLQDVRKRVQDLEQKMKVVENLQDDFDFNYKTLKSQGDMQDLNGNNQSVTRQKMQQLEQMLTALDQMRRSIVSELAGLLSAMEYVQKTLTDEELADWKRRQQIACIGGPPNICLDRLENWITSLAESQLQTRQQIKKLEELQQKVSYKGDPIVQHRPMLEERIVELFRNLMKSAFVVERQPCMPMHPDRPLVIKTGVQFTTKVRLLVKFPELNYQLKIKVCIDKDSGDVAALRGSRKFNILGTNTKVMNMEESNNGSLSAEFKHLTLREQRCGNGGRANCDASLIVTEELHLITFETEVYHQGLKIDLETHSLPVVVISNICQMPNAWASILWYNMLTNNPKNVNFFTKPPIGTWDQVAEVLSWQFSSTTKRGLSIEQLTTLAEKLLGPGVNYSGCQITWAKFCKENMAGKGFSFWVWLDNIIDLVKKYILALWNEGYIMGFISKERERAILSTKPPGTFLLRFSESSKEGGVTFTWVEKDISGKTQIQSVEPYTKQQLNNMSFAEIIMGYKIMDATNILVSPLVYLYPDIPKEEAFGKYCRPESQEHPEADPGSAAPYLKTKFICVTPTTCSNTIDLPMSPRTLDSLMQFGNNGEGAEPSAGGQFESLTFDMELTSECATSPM
Sequence of Paired box protein Pax-6 (Homo sapiens) (P26367 whole entry, looked up): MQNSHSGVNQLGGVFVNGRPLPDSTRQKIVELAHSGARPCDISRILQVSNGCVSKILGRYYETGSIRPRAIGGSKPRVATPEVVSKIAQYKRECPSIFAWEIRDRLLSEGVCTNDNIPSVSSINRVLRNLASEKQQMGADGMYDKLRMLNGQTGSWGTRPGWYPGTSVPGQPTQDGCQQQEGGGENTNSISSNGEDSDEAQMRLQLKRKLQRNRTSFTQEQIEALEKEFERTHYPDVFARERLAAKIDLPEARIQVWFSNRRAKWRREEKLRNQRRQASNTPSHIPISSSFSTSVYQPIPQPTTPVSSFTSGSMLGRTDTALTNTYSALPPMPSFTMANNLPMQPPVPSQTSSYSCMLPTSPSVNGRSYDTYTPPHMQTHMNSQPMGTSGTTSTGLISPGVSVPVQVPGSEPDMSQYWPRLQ

Regarding `C[N+](C)(C)CC1CO1` (stereo unspecified), the outcome in [1], in [2], in test [3], in test [4], in [5] and in test [6] was inactive. Further, the outcome in test [7], in test [8], in test [9], in test [10], in [11] and in test [12] was inactive. Moreover, the outcome in [13], in [14], in [15] and in test [16] was inactive.

Take `COC(=O)Nc1nc2ccccc2[nH]1`: the call in [17], in test [1], in test [2], in [3], in [4] and in [5] was inactive. Further, the result in test [6], in test [7], in test [18], in [9], in test [10] and in test [11] was inactive. For the same compound, the compound was called inactive in [12], in test [13], in test [14], in test [15] and in [16].

As to `Brc1ccc(Oc2ccccc2)cc1`, the compound was classed as inactive in test [17], in test [2], in test [3], in [4], in test [5] and in test [6]. The call in [7], in [8], in test [9], in [10], in test [11] and in test [12] was inactive. Further, the result in test [15] and in test [16] was inactive. Also, the AC50 – broadly, the concentration at which the activity in the assay is half-maximal – was 100 µM (active) in test [1], 100 µM (active) in test [13] and 149 µM (active) in [14].

`Cc1ccc(N=C=O)cc1N=C=O`: the compound was called inactive in test [17], in test [1], in [2], in test [3], in test [4] and in [5]. For the same compound, the outcome in test [7], in test [18], in test [9], in [11], in test [12] and in test [13] was inactive. Also, the compound was called inactive in test [14], in [15] and in test [16].

Consider `c1ccc(C2CO2)cc1` (stereo unspecified), for which the compound was classed as inactive in test [17], in test [1], in test [2], in [3], in test [4] and in [5]. The compound was classed as inactive in [6], in [7], in test [10], in [11], in test [12] and in test [13]. Moreover, the compound was classed as inactive in test [14], in test [15] and in test [16]. Also, in test [9], the AC50 was 34.8 µM (active).

For the compound `c1ccc2c(c1)-c1cccc3cccc-2c13`, the outcome in [1], in [3], in test [4], in test [5], in test [6] and in [7] was inactive. The outcome in test [18], in test [10], in test [11], in [12], in [13] and in [14] was inactive. Besides, the compound was called inactive in test [15] and in test [16]. Also, the AC50 in [2] is 0.00928 µM (active); in test [9] it was 26 µM (active).

Regarding `CCCCCOC(=O)c1ccccc1C(=O)OCCCCC`, the compound was classed as inactive in test [17], in [1], in test [2], in [3], in test [4] and in test [5]. Also, the result in [6], in test [18], in [11], in test [12], in [13] and in test [14] was inactive. In addition, the result in [19], in [15] and in test [16] was inactive. Further, the AC50 in test [7] is 151 µM (active); in test [9] it was 27.3 µM (active).

For the compound `COc1cc(C=O)cc2c1[C@H](COC(N)=O)[C@]1(OC(C)=O)ON2C[C@H]2[C@@H]1N2C(C)=O`, the AC50 in test [1] was 0.54 µM (active); in [4], 0.155 µM (active); in test [5], 9.05 µM (active); in [6], 8.4 µM (active); in [9], 8.47 µM (active); in test [19] it was 33.4 µM (active). Further, the values for the AC50 in [15] and in test [16] were 0.0965 µM (active) and 0.157 µM (active), respectively. Moreover, the outcome in [2], in test [3], in test [7], in [18], in [10] and in test [11] was inactive. The call in [12], in [13] and in test [14] was inactive.
